LDHA block = inhibitors of human lactate dehydrogenase A | purified LDHA, NADH/diaphorase-resazurin fluorescence; active compounds read low | activity change, % (values are at about 110 or 230 µM) | 480,000 compounds, 0.15% hits | AID 1347041; in the data active = activity change below about -30%; inconclusive = mostly about -25% to -30%;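 note: plate controls were DMSO wells for no effect and wells without enzyme for full effect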
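Enzyme activity of human lactate dehydrogenase 5 (2 nM; 0.06 mM NADH, 0.2 mM pyruvate, 5 min, RT) is measured via a resazurin/diaphorase fluorescence readout of residual NADH.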
Chronic BCR inh = inhibitors of chronic active B-cell receptor signaling; Potency, µM (series often up to 46.1 µM), for inactives: at the highest dose activity change, negative = inhibition, hits mostly inhibitors; AID 493014; ABC-DLBCL IkBa-CBG/CBR reporter, luminescence ratio, 4 h; 340,000 compounds, 0.05% hits; active = well fitted inhibition curve with a large enough effect in the signal ratio, with a control signal flat, not every such curve was filed as active; inconclusive = small, poorly fitted or top-dose-only effect, or effect the other way, or a change in a side signal; the % refers to the signal ratio;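 note: potency is the fitted concentration of half-maximal effect; plate controls were basal doxycycline-induced cells for no effect and cells given 10 µM MG132 for full effect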
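Cell line TMD8 (human ABC DLBCL), stably expressing tet-inducible CBG68-IkBa fusion and CBR; IMDM/0.5% FBS; cpd up to 46 uM; dox induction, 4 h, 37C/5% CO2; dual luminescence; green/red ratio; MG132 control.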
KCNH2 3.1 inh = blocks the human KCNH2 3.1 channel isoform. U2OS KCNH2 3.1, thallium flux FluxOr; active compounds read low. activity change, % (tested at about 1.8 µM). 340,000 compounds, 0.95% hits;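 active = maximum activity change below -70%; inconclusive = maximum activity change from -70% to -50%; inactive = maximum activity change above -50%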;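 note: thallium influx rate constant from kinetic fluorescence after stimulation buffer; % is set by controls: 0 for no effect and ±100 for the full control effect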
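Virally transduced U2OS (3.1 isoform, 4 h infection in dark at RT) → overnight 37 C → FluxOr + Red40 in HBSS/HEPES, 45 min → stimulation buffer, 2 min kinetic read → rate constant vs DMSO controls.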
ClpP mod = qHTS Assay for Activators of ClpP; purified B. subtilis ClpP, FRET peptide cleavage, 20 min; 340,000 compounds, 1.9% hits; Potency, µM (highest dose often 57.5 µM), inactives show at the highest dose activity change, negative = active; active = well fitted falling curve with a large enough effect; inconclusive = small, poorly fitted or top-dose-only effect; inactive = no such curve, though single readings can be large or run the other way; note: potency is the fitted concentration of half-maximal effect; the source files actives as falling curves though it sought activators and does not explain the sign; nearly all actives have a fitted effect of over 65% in size
Target sequence (P80244 whole entry, looked up): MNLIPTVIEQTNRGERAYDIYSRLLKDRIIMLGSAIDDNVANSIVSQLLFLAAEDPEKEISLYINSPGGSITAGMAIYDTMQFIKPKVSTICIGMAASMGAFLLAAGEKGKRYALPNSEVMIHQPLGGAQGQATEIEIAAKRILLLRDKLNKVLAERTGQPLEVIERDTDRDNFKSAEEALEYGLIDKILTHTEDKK
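ClpP 10 microg/mL final, pH 8 Tris/KCl buffer with BSA, glycerol, Tween-20; compound pinned in; FRET-FV substrate; RT 20 min; Ex320/Em430; ΔFRET vs ADEP 5.8 microM, DMSO, no enzyme.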
KCNH2 WT inh = blocks the wildtype human KCNH2 potassium channel; U2OS, BacMam KCNH2, thallium flux FluxOr; active compounds read low; activity change, % at 1.84 µM; 340,000 compounds, 0.37% hits;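 active = maximum activity change below -70%; inconclusive = maximum activity change between -70% and -50%; inactive = maximum activity change above -50%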; note: % is set by controls: 0 for no effect and ±100 for the full control effect
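U2OS cells transduced with wild-type KCNH2 virus are loaded with FluxOr dye for 45 min, and thallium flux is measured in kinetic reads before and after stimulation buffer. Rate constants are normalized to DMSO controls.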
12-LOX inh = ALOX12 (human) lipoxygenase inhibition. P18054. purified 12hLO, xylenol orange hydroperoxide absorbance. Potency, µM (series often up to 108 µM), inactives show at the highest dose activity change, negative = inhibition, actives largely listed as inhibitors. 580,000 compounds, 1.1% hits; note: potency is the fitted concentration of half-maximal effect; % is set by controls: 0 for no effect and ±100 for the full control effect
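Hydroperoxide product was detected by ferrous iron/xylenol orange as the 573 to 405 nm absorbance ratio. Arachidonic acid at 40 uM (final) was turned over for 30 min at room temperature by 150 nM human 12hLO, pH 7.0 Hepes buffer, after 15 min compound preincubation.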
ClpP validation = validation of B. subtilis ClpP protease hits (inhibitors); shares compounds with ClpP mod; purified B. subtilis ClpP, FRET-FV substrate cleavage, 20 min; Potency, µM (series often up to 57.5 µM), inactives show at the top dose activity change, negative = inhibition, most hits filed as inhibitors; 470 compounds, 40% hits; note: potency is the fitted concentration of half-maximal effect; % is set by controls: 0 for no effect and ±100 for the full control effect; nearly all actives have a fitted effect of over 70% in size
The depositor's hits bear a star. Sampled rows, rich in hits. Any-hit rate of the full collection: about 3%. Unless noted, calls come from the whole dose curve; as a rule, active = well fitted curve in the direction sought with a large enough effect; inconclusive = small, poorly fitted or top-dose-only effect, or another doubt; inactive = no such curve, though single readings can be large; an effect the other way counts as inactive or inconclusive.

Screening COc1ccc(Nc2nc(-c3ccccc3O)nc3ccccc23)c(OC)c1 returned LDHA block -8 and 12-LOX inh -2%.
Screening COc1ccc(-c2cc(C(=O)Nc3c(Cl)cc(Cl)cc3Cl)c3ccccc3n2)cc1OC returned LDHA block 3, Chronic BCR inh -1%, KCNH2 3.1 inh -40, ClpP mod 230%, KCNH2 WT inh -8, 12-LOX inh -27% and ClpP validation 22µM*.
O=C(NCc1ccc(Cl)cc1)C1CCN(C(=O)c2ncn3c2COC(c2ccccc2)C3)CC1 (stereo not drawn) was read as 12-LOX inh 41%.
`O=c1oc2cc(OCc3ccc(F)cc3F)ccc2cc1-c1ccccn1` gave LDHA block -1, Chronic BCR inh 6%, KCNH2 3.1 inh 8, ClpP mod 3.2µM*, KCNH2 WT inh 4, 12-LOX inh 0% and ClpP validation 9.7µM*.
For NC(=S)Nc1cc2ccccc2c2ccccc12 the results were LDHA block 8, Chronic BCR inh 3%, KCNH2 3.1 inh -11, ClpP mod 34%, KCNH2 WT inh 10, 12-LOX inh inconclusive and ClpP validation 19%.
`CCCCC(=O)NCC1CC2c3ccccc3C1c1ccccc12` (stereo not drawn) gave LDHA block 11 and 12-LOX inh inconclusive.
`CCn1c(SCc2ccccc2Cl)nnc1-c1ccco1` gave LDHA block -7 and 12-LOX inh inconclusive.
`Cc1ccc(-c2csc(NC(=O)C34CC5CC(CC(C5)C3)C4)n2)cc1` gave LDHA block 7 and 12-LOX inh inconclusive.
Screening COc1ccc(OC)c(NC(=O)c2cc3c(Cl)nc4ccccc4c3s2)c1 returned LDHA block -5, Chronic BCR inh inconclusive, KCNH2 3.1 inh -9, ClpP mod 54%, KCNH2 WT inh 16, 12-LOX inh 1% and ClpP validation -26%.
For CCCc1cc(=O)n2c(nc3ccccc32)[nH]1 the results were LDHA block 0, Chronic BCR inh inconclusive, KCNH2 3.1 inh 1, ClpP mod 7.1µM*, KCNH2 WT inh 2, 12-LOX inh 0% and ClpP validation 14µM*.
Cc1cccc(NC(=O)CC(=O)Nc2cccc(C)c2)c1 was read as LDHA block 0, Chronic BCR inh 0%, KCNH2 3.1 inh -6, ClpP mod 0%, KCNH2 WT inh 4 and 12-LOX inh 16%.
Cc1ccc(-n2nnnc2SC(C)C(=O)NCC(=O)Nc2ccc(F)c(F)c2F)c(C)c1 (stereo not drawn) was read as LDHA block -1, Chronic BCR inh 17%, KCNH2 3.1 inh 5, ClpP mod 1%, KCNH2 WT inh -2 and 12-LOX inh inconclusive.
`CCN(C(=O)CCn1cnc2c1c(=O)n(C)c(=O)n2C)c1ccccc1C` gave LDHA block -1 and 12-LOX inh 9%.
CCC(=O)Nc1ccc(-c2nnc(-c3ccccc3)o2)cc1 was read as LDHA block -20, Chronic BCR inh -28%, KCNH2 3.1 inh 7, ClpP mod 2.8µM*, KCNH2 WT inh -7, 12-LOX inh -2% and ClpP validation 7.7µM*.
For CCCCCc1cc(=O)oc2c(C(CCN3CCCC3)c3ccc(N(C)C)cc3)c(OC)cc(OC)c12 (stereo not drawn) the results were LDHA block 2, Chronic BCR inh -11%, KCNH2 3.1 inh -8, ClpP mod 90%, KCNH2 WT inh -6, 12-LOX inh -29% and ClpP validation 20%.
Cc1ccc(NC(=O)Cc2c(C)nc3nc(-c4cccs4)nn3c2C)c(C)c1 was read as LDHA block 2 and 12-LOX inh inconclusive.
Screening CCOc1ccc(NC(=O)c2cc3cc4ccc(OC)cc4nc3o2)cc1 returned LDHA block -7, Chronic BCR inh 8%, KCNH2 3.1 inh -2, ClpP mod 53%, KCNH2 WT inh 1, 12-LOX inh 12% and ClpP validation 27µM*.
For Cc1ccc(Cc2c(-c3ccco3)nc3ccc(C)cn23)cc1 the results were LDHA block 2, ClpP mod 4% and 12-LOX inh inconclusive.
CN(C)c1ccc(NC(=S)N[C@H]2CO[C@H]3[C@@H]2OC[C@H]3OC(=O)Nc2cccc3ccccc23)cc1 was read as 12-LOX inh 11%.
`CCOc1ccc(S(=O)(=O)Nc2ccc(C(=O)N3CC(C)OC(C)C3)cc2)cc1` (stereo not drawn) gave LDHA block -1, Chronic BCR inh -1%, KCNH2 3.1 inh 7, ClpP mod 5.6µM*, KCNH2 WT inh -21, 12-LOX inh 8% and ClpP validation 0%.
COc1cc(Cl)ccc1-c1cccc(COc2cnc3c(ccn3CC(=O)O)c2)c1 was read as 12-LOX inh 63µM*.
For CC(NC(=O)c1cc(-c2ccc3c(c2)OCO3)nc2ccccc12)C(C)(C)C (stereo not drawn) the results were LDHA block 3, Chronic BCR inh -10%, KCNH2 3.1 inh 2, ClpP mod 40%, KCNH2 WT inh 3, 12-LOX inh -7% and ClpP validation 24µM*.
For COc1ccc(-c2cncnc2-c2ccc(OC)cc2O)cc1 the results were LDHA block 0, Chronic BCR inh -1%, KCNH2 3.1 inh 34, ClpP mod -1%, KCNH2 WT inh 7 and 12-LOX inh 0%.
Cc1cc(Cl)ccc1Oc1nc(-c2ccc(F)cc2)ccc1C#N was read as LDHA block -2, Chronic BCR inh 9%, KCNH2 3.1 inh -24, ClpP mod 91%, KCNH2 WT inh -22, 12-LOX inh 6% and ClpP validation inconclusive.
Screening CCc1ccc(CNC(=O)c2cnc3sc(N4CCOCC4)nn3c2=O)cc1 returned LDHA block -2, ClpP mod 3.2µM*, 12-LOX inh -28% and ClpP validation -1%.
Cc1ccc2[nH]c3c(c2c1)CCc1cn[nH]c1-3 was read as LDHA block 15, Chronic BCR inh -3%, KCNH2 3.1 inh 2, ClpP mod 2.8µM*, KCNH2 WT inh 2, 12-LOX inh inconclusive and ClpP validation 24µM*.
